Values without a mark were called inactive.
compound: ClCC(=O)N1CCC(CC#N)C1; assay: log2 ratio of Biotin-Ahx-Ub-VS probe labelling (compound/DMSO); higher = less target engagement, active = hit call of the paper (q ≤ 0.05, log2 ratio ≤ -1); settings: compound concentration: 50uM; treatment time: 3 h
Protocol: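 Round 2 competitive ABPP in HEK293T lysate. Purified HTC-D2B compounds were tested at 50 and 200 µM for 3 h, followed by Biotin-Ahx-Ub-VS enrichment and diaPASEF LC-MS/MS. Values are the average log2 ratio (compound/DMSO) from an unpaired t-test (n=3 treated, n=26 DMSO).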

Sequence of UniProt Q9NP73 (Q9NP73 whole entry): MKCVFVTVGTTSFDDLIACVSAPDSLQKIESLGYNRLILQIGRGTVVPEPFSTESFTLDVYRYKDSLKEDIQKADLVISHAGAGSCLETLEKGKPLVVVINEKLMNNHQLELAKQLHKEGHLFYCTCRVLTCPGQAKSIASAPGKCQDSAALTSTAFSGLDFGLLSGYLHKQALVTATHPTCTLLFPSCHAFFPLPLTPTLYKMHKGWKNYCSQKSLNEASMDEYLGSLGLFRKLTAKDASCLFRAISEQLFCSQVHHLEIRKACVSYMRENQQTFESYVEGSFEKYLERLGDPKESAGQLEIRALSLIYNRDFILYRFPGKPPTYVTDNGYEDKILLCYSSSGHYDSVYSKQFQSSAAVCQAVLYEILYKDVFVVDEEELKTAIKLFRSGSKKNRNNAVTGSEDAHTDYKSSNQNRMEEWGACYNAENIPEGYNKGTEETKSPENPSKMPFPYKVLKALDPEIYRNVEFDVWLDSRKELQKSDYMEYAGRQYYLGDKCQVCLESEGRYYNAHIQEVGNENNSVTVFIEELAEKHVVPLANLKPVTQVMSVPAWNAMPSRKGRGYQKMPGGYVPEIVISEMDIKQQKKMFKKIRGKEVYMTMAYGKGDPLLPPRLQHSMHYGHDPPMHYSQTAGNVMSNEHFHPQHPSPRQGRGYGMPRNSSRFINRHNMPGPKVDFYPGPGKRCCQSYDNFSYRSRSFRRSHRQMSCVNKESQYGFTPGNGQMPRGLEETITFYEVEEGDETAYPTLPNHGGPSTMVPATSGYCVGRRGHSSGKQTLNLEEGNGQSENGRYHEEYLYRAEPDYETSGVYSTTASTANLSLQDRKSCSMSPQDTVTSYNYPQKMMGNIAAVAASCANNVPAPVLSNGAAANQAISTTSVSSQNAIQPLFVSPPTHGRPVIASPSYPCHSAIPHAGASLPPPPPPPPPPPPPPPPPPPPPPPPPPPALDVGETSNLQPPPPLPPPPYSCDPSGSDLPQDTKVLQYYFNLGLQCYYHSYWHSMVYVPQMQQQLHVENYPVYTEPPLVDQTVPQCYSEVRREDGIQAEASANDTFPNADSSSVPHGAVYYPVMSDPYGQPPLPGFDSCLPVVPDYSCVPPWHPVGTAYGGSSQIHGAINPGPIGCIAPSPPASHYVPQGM
Sequence of UniProt Q96RU2 (Q96RU2 whole entry): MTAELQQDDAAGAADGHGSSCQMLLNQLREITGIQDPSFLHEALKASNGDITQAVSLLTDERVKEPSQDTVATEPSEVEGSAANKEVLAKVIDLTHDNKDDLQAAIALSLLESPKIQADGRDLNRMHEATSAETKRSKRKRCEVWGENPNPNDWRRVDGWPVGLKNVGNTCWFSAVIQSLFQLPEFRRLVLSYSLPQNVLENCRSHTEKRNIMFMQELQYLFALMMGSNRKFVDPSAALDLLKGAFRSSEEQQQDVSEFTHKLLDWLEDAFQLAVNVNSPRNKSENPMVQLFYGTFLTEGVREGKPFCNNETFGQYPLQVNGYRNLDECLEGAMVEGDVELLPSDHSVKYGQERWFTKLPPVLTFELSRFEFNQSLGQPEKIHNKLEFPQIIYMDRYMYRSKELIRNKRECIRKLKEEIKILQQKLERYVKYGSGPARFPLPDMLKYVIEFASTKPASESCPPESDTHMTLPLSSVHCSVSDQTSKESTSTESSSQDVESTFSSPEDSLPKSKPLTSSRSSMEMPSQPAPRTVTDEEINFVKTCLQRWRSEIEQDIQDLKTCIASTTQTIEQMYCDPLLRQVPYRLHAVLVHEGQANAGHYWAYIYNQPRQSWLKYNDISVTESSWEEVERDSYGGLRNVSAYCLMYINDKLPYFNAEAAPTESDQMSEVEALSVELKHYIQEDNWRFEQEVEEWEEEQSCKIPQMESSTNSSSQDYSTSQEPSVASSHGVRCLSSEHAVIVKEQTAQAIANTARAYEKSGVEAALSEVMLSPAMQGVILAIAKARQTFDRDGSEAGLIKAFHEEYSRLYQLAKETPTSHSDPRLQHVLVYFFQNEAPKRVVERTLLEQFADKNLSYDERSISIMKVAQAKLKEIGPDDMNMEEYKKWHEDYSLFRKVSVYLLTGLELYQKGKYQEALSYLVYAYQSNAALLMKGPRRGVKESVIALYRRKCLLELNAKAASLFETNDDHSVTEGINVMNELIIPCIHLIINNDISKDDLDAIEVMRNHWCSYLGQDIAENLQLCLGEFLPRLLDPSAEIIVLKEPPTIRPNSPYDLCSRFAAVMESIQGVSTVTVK
Sequence of UniProt P62068 (P62068 whole entry): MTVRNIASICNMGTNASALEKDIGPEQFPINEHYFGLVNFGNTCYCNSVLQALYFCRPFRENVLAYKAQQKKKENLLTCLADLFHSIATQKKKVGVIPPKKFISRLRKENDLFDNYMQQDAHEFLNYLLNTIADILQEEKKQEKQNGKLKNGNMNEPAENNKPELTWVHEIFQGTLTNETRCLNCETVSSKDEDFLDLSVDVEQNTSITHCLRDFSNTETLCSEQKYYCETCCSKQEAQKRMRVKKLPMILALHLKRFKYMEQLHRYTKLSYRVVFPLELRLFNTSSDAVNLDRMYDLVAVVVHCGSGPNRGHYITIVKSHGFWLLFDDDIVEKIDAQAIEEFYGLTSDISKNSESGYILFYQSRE
Sequence of UniProt Q13107 (Q13107 whole entry): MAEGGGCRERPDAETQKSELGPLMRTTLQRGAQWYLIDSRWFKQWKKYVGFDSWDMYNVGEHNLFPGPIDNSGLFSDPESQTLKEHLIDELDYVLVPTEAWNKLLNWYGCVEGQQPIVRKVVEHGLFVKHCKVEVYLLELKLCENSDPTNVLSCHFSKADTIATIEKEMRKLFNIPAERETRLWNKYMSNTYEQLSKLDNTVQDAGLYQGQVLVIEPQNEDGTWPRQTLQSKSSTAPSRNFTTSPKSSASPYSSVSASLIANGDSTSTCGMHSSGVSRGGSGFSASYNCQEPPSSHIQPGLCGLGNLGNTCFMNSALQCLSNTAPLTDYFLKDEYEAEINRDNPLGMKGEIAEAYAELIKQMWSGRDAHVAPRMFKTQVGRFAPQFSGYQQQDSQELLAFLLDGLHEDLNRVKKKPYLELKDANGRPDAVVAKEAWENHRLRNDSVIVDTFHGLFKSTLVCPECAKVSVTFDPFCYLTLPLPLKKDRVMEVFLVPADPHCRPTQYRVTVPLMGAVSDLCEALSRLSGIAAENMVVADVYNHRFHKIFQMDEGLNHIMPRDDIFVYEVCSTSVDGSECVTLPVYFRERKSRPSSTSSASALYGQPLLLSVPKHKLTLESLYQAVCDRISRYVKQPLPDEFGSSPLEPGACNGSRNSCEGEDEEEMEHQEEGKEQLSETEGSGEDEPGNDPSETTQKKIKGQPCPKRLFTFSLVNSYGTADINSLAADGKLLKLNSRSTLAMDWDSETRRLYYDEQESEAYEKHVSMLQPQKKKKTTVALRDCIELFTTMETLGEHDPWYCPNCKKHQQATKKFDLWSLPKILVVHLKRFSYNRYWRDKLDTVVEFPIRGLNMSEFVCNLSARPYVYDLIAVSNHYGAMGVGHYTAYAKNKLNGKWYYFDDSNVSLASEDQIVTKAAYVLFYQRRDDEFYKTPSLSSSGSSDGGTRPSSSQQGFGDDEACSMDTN
Sequence of UniProt Q53GS9 (Q53GS9 whole entry): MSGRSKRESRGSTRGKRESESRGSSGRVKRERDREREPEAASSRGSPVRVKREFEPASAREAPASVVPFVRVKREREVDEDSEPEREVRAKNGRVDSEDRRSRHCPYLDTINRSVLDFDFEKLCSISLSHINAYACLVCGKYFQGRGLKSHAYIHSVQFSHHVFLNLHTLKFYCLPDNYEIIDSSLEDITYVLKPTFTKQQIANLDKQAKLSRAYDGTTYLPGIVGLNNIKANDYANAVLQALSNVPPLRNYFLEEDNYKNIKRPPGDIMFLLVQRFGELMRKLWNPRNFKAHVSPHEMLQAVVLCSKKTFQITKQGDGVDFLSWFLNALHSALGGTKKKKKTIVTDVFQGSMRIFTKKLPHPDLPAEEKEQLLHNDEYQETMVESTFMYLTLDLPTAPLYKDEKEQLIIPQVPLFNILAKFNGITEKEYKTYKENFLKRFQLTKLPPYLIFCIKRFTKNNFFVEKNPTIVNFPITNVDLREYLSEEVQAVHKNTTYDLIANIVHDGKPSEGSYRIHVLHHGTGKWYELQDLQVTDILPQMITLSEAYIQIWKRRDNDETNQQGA
Sequence of UniProt Q92560 (Q92560 whole entry): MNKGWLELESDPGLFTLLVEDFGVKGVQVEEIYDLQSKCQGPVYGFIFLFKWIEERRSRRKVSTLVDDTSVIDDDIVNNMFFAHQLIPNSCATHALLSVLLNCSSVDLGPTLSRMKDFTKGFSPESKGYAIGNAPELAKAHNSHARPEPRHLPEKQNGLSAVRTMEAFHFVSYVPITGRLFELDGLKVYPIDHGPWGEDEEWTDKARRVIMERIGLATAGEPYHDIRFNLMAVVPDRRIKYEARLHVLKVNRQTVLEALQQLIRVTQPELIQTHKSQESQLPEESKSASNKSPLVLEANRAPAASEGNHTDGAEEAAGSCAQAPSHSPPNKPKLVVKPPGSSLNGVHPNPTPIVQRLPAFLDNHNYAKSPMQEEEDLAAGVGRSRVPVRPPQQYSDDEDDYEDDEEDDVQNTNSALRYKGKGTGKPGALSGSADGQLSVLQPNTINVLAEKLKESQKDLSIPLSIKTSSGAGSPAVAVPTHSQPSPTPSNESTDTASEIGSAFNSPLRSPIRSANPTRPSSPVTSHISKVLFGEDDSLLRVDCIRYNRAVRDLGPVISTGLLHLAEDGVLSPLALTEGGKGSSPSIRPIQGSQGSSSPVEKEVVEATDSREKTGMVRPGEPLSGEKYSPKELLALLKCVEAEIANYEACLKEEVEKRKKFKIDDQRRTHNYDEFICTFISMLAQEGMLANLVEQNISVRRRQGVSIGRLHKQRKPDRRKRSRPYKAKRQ

Target | log2 ratio of Biotin-Ahx-Ub-VS probe labelling
USP39 (UniProt Q53GS9) | -0.0848
USP4 (UniProt Q13107) | -0.106
USP46 (UniProt P62068) | -0.14
USP54 (UniProt Q70EL1) | -0.068
USP22 (UniProt Q9UPT9) | -0.132
BAP1 (UniProt Q92560) | -0.376
ALG13 (UniProt Q9NP73) | 0.259
UniProt P51784 | -0.0555
USP28 (UniProt Q96RU2) | -0.0624

same assay, conditions: compound concentration: 200uM; treatment time: 3 h

Target | log2 ratio of Biotin-Ahx-Ub-VS probe labelling
USP39 (UniProt Q53GS9) | 0.0939
USP4 (UniProt Q13107) | 0.254
USP46 (UniProt P62068) | -0.548
USP54 (UniProt Q70EL1) | -0.954
USP22 (UniProt Q9UPT9) | -0.153
BAP1 (UniProt Q92560) | -0.502
ALG13 (UniProt Q9NP73) | 0.307
UniProt P51784 | -0.0925
USP28 (UniProt Q96RU2) | -0.291

Reference: the supplement of paper PMC11732987, “Enantioselective OTUD7B fragment discovery through chemoproteomics screening and high-throughput optimisation” (Communications Chemistry, 2025)
